Measured values taken from PubChem BioAssay (Tox21).
Records with an inconclusive call do not appear. Activity calls are given as the source filed them. Unless noted, calls follow the shape of the dose curve; as a rule, active = well fitted curve in the direction sought with a large enough effect in the repeat runs; inconclusive = weak or mixed curves; inactive = no such curve, though single readings can be large; an effect the other way counts as inactive or inconclusive.

How the values were obtained:
[1] = qHTS assay to identify small molecule antagonists of the retinoid acid receptor (RAR) signaling pathway - cell viability counter screen (AID 1159551); also: nearly all actives have a fitted effect of over 35% in size
Procedure, shortened: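 Cells (C3RL4) are plated, incubated overnight, dosed with compound in DMSO, then given retinol at 1 uM final. After 6 h at 37 C, CellTiter-Glo is added and luminescence read following 30 min at room temperature.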

[2] = qHTS assay to identify small molecule antagonists of the retinoic acid receptor (RAR) signaling pathway (AID 1159552; also: nearly all actives have a fitted effect of over 50% in size)
Procedure, shortened: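 Test chemicals and DMSO controls were pin-transferred onto C3RL4 cells a day after seeding; retinol (1 uM final) followed at once. Luminescent reporter output was quantified after 6 hr of co-incubation and 30 min with detection reagent.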

[3] = qHTS assay to identify small molecule agonists of the retinoic acid receptor (RAR) signaling pathway (AID 1159553); conditions: C3RL4 RARE luciferase reporter, agonist, 6 h; activation: at 73.3 µM (top of the series)
Procedure, shortened: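 Seed C3RL4 reporter cells at 1,000 per well and incubate overnight at 37 C. Add compounds in DMSO, incubate 6 hr. Add luciferase reagent, wait 30 min at room temperature, read luminescence.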

[4] = qHTS assay to identify small molecule antagonists of the estrogen related receptor (ERR) signaling pathway from Tox21 library - cell viability counter screen (AID 1224834); also: nearly all actives have a fitted effect of over 30% in size
Procedure, shortened: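 ERR cells, 2,000/well; 6 h settle at 37 C/5% CO2; pin-tool compound transfer in DMSO; 17.5 h at 37 C; CellTiter-Fluor, 30 min; fluorescence intensity.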

[5] = molecular target: Luciferin 4-monooxygenase (Photinus pyralis) (UniProt P08659); experiment: qHTS assay to identify small molecule inhibitors of firefly luciferase (AID 1224835); also: nearly all actives have a fitted effect of over 25% in size
Sequence of Luciferin 4-monooxygenase (Photinus pyralis) (P08659 whole entry, looked up): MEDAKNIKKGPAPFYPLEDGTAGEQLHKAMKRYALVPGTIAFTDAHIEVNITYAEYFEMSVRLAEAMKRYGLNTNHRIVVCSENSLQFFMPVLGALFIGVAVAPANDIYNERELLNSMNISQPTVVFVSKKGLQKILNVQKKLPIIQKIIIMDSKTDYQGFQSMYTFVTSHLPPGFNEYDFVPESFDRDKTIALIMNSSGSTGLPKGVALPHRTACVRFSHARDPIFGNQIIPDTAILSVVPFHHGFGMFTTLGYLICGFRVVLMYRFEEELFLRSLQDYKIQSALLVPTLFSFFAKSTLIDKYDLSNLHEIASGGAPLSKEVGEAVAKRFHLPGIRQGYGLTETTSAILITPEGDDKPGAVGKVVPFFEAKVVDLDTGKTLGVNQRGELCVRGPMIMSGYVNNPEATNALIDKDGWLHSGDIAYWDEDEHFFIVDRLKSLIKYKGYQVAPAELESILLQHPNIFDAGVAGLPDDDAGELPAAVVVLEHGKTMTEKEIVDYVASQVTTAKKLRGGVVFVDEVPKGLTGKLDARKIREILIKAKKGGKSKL
Procedure, shortened: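 Quantitative HTS format; KM concentrations of both substrates. Purified P. pyralis FLuc activity quantified from luminescence images.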

[6] = qHTS assay to identify small molecule agonists of the constitutive androstane receptor (CAR) signaling pathway - cell viability counter screen (AID 1224836); also: nearly all actives have a fitted effect of over 45% in size
Procedure, shortened: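 23 h treatment, 37 C, 5% CO2. Cell line: HepG2 stably expressing hCAR with a CYP2B6-2.2kb construct. Co-treatment: PK11195, 0.75 uM final. Read-out: CellTiter-Fluor fluorescence intensity.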

[7] = qHTS assay to identify small molecule antagonists of the constitutive androstane receptor (CAR) signaling pathway - cell viability counter screen (AID 1224837); also: nearly all actives have a fitted effect of over 45% in size
Procedure, shortened: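 Viability was measured with CellTiter-Fluor in a HepG2 line carrying stably transfected hCAR and a CYP2B6-2.2kb construct. Cells were exposed for 23 hr at 37 C to 15 compound concentrations with 50 nM CITCO as agonist.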

[8] = qHTS assay to identify small molecule antagonists of the estrogen related receptor signaling pathway with the pleiotropic PPARgamma coactivator (PGC) from Tox21 10K library - cell viability counter screen (AID 1224840; active = well fitted cell-killing curve with a large enough effect in the repeat runs, not every such curve was filed as active; also: nearly all actives have a fitted effect of over 40% in size)
Procedure, shortened: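 Multiplexed viability counter screen in the PGC/ERR cell line: cells treated with DMSO-dissolved compounds for 17.5 hours at 37 C, then viability measured as CellTiter-Fluor fluorescence.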

[9] = qHTS assay to identify small molecule agonists of the hypoxia (HIF-1) signaling pathway - cell viability counter screen (AID 1224844; calls by dose curve; also: nearly all actives have a fitted effect of over 50% in size)
Procedure, shortened: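 Cytotoxicity was measured in parallel with the HRE-driven beta-lactamase readout: after 17 hrs of compound exposure at 37C, HRE-bla ME-180 cells received CellTiter-Glo and luminescence was recorded 30 min later.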

[10] = qHTS assay to identify small molecule agonists of H2AX (AID 1224845; active = well fitted activation curve with a large enough effect in the signal ratio in the repeat runs, not every such curve was filed as active; the % refers to the signal ratio)
Procedure, shortened: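 Wild-type CHO-K1 cells plated overnight, then exposed 3 hr at 37C to compounds at 15 concentrations (0.76% DMSO). Lysed, then HTRF anti-pH2AX(S139)-cryptate/anti-H2AX-d2 detection after 24 hr at room temperature; emissions 665 and 620 nm.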

[11] = qHTS assay to identify small molecule agonists of the hypoxia (HIF-1) signaling pathway (AID 1224846; active = well fitted activation curve with a large enough effect in the signal ratio in the repeat runs, not every such curve was filed as active; the % refers to the signal ratio)
Procedure, shortened: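 Compounds from the Tox21 10K library, dissolved in DMSO, are tested for induction of a hypoxia response element–controlled beta-lactamase reporter in ME-180 cells. Exposure lasts 17 hrs at 37C after a 5 hr settling period, followed by CCF4-AM FRET substrate.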

[12] = qHTS assay to identify small molecule agonists of H2AX - cell viability counter screen (AID 1224847; calls by dose curve; also: top concentration of the series differs between compounds; nearly all actives have a fitted effect of over 30% in size)
Procedure, shortened: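 Compounds tested at 15 concentrations were incubated 3 hr at 37C with wild-type CHO-K1 cells; cellular ATP-based luminescence (CellTiter-Glo) indicated viability.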

[13] = qHTS assay to identify small molecule agonists of the RXR signaling pathway - cell viability counter screen (AID 1159529); also: nearly all actives have a fitted effect of over 50% in size
Procedure, shortened: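 Compounds dissolved in DMSO were pinned onto HEK 293T cells carrying a beta-lactamase reporter under RXR-alpha control and incubated 16 hr. Cytotoxicity was then quantified by CellTiter-Glo luminescence.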

[14] = molecular target: Thyrotropin receptor (Homo sapiens) (UniProt P16473); experiment: qHTS assay to identify small molecule agonists of the thyroid stimulating hormone receptor (TSHR) signaling pathway (AID 1224843; calls by dose curve; also: nearly all actives have a fitted effect of over 45% in size)
Sequence of Thyrotropin receptor (Homo sapiens) (P16473 whole entry, looked up): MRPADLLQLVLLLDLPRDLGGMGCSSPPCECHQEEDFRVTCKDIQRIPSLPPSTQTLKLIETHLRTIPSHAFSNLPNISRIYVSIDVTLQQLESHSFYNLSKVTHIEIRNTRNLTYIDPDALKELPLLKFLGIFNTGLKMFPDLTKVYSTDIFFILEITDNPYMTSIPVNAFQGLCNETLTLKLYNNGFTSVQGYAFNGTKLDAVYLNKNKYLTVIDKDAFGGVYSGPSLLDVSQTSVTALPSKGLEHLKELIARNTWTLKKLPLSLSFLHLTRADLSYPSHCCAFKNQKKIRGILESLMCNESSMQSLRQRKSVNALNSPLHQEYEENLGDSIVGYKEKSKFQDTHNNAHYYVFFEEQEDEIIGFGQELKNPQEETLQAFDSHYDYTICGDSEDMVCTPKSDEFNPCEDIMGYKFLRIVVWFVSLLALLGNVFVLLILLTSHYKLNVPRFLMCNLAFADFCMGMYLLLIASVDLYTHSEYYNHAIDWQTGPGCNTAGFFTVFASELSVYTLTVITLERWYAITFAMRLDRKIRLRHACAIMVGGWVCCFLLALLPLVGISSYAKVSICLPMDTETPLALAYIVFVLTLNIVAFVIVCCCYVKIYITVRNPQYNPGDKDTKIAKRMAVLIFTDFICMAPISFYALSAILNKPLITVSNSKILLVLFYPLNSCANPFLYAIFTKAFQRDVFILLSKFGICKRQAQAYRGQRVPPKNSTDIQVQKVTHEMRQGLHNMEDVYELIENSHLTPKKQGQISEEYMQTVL
Procedure, shortened: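 Using 15 concentrations per compound in triplicate, cAMP production was monitored in TSHR-HEK293 cells after 30 min compound incubation at RT; HTRF reagents followed, with fluorescence intensity recorded after 1 h.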

[15] = qHTS assay to identify small molecule agonists of the estrogen related receptor signaling pathway with the pleiotropic PPARgamma coactivator (PGC) from Tox21 10K library (AID 1224842); also: nearly all actives have a fitted effect of over 15% in size
Procedure, shortened: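 PGC/ERR reporter cells (NTP line) were seeded 2,000 per well, rested 6 h at 37 C/5% CO2, then pin-dosed with compounds in DMSO for 18 h at 37 C; luciferase read by One-Glo luminescence after 30 min at room temperature.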

[16] = qHTS assay to identify small molecule antagonists of the estrogen related receptor (ERR) signaling pathway from Tox21 library (AID 1224848); also: nearly all actives have a fitted effect of over 50% in size
Procedure, shortened: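 Tox21 10K compounds in DMSO tested for ERR pathway antagonism in NTP's ERR cell line; 18 h, 37 C exposure; ONE-Glo luminescence.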

[17] = qHTS assay to identify small molecule antagonists of the estrogen related receptor signaling pathway with the pleiotropic PPARgamma coactivator (PGC) from Tox21 10K library (AID 1224841; call rule not given here)
Procedure, shortened: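 Steps: plate 2,000 PGC/ERR cells per well; incubate 6 h at 37 C with 5% CO2; transfer compounds from DMSO stocks by pin tool; incubate 18 h at 37 C; add One-Glo; measure luminescence 30 min later.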

[18] = molecular target: Nuclear receptor subfamily 1 group I member 3 (Homo sapiens) (UniProt Q14994); experiment: qHTS assay to identify small molecule antagonists of the constitutive androstane receptor (CAR) signaling pathway (AID 1224838);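 also: HepG2 cells stably expressing hCAR with CYP2B6 luciferase reporter stimulated by CITCO; nearly all actives have a fitted effect of over 40% in size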
Sequence of Nuclear receptor subfamily 1 group I member 3 (Homo sapiens) (Q14994 whole entry, looked up): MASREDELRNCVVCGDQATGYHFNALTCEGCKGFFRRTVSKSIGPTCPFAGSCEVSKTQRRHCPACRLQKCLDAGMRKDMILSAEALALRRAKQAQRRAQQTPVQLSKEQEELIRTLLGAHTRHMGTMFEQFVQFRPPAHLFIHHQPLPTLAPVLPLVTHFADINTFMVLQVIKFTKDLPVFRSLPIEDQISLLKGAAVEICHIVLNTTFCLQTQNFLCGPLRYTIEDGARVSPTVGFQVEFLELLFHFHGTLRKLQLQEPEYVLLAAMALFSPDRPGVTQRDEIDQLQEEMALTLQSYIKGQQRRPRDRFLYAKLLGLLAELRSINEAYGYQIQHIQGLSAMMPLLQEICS
Procedure, shortened: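 Antagonist mode used CITCO at a final 50 nM to activate CAR in human hepatoma HepG2 cells carrying stable hCAR and a 2.2 kb CYP2B6 promoter-luciferase construct. Compounds were tested at 15 concentrations over 24 h, with luminescence as the end point.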

[19] = molecular target: Nuclear receptor subfamily 1 group I member 3 (Homo sapiens) (UniProt Q14994); experiment: qHTS assay to identify small molecule agonists of the constitutive androstane receptor (CAR) signaling pathway (AID 1224839); also: nearly all actives have a fitted effect of over 15% in size
Procedure, shortened: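 Compounds tested at 15 concentrations on HepG2 cells stably harbouring hCAR and CYP2B6-2.2kb reporter constructs, co-treated with PK11195 (0.75 uM final), 24 h at 37 C; luminescent reporter signal quantified.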
% is scaled to controls: 0 for no effect and ±100 for the full control effect.

Cc1cc(O)c2c(c1)C(=O)c1cccc(O)c1C2=O
inactive: outcome [1] | Potency [2] | Potency [3] | Potency [4] | Potency [5] | outcome [6] | Potency [7] | outcome [8] | outcome [9] | outcome [10] | outcome [11] | Potency [12]

CCCCCCCCCCCCOC(C)=O
inactive: outcome [13] | outcome [1] | Potency [2] | Potency [3] | Potency [4] | outcome [6] | Potency [7] | outcome [14] | outcome [9] | outcome [10] | outcome [11] | Potency [12]

NC(=O)C1(N2CCCCC2)CCN(CCCC(=O)c2ccc(F)cc2)CC1
inactive: outcome [13] | outcome [1] | Potency [2] | Potency [3] | Potency [5] | outcome [6] | Potency [7] | outcome [8] | outcome [15] | outcome [14] | outcome [9] | outcome [10] | outcome [11] | Potency [12] | Potency [16]

CCCOCCOCCOCCO
inactive: outcome [13] | outcome [1] | Potency [2] | Potency [3] | Potency [4] | Potency [5] | outcome [6] | Potency [7] | outcome [8] | Potency [17] | outcome [15] | outcome [9] | outcome [10] | outcome [11] | Potency [12] | Potency [16]

O=C(Nc1cccc(C2=NCCN2)c1)Nc1cccc(C2=NCCN2)c1
inactive: activity change, negative = cytotoxicity [1] 1.4% [at 19 µM] | activity, negative = inhibition [2] 6.53% [at 19 µM] | Potency [3] | viability change, negative = cytotoxic [4] 1.33% [at 19 µM] | activity change, negative = inhibition [5] -1.49% [at 23.6 µM] | viability change, negative = cytotoxic [6] 0.131% [at 19 µM] | activity change, negative = cytotoxicity [7] 1.51% [at 19 µM] | viability change, negative = cytotoxic [8] 0.87% [at 19 µM] | activity change, negative = cytotoxicity [9] 3.42% [at 15.8 µM] | activation (H2AX phosphorylation) [10] 0.307% [at 31.6 µM] | activation [11] -0.385% [at 15.8 µM] | activity change, negative = cytotoxicity [12] 4.49% [at 31.6 µM]

O=C(O)Cc1cccc(-c2cc(CCCCCCc3ccc(O[C@H]4O[C@H](CO)[C@@H](O)[C@H](O)[C@@H]4O)c(-c4cccc(CC(=O)O)c4)c3)ccc2O[C@H]2O[C@H](CO)[C@@H](O)[C@H](O)[C@@H]2O)c1
inactive: activity change, negative = cytotoxicity [13] 12.1% [at 0.29 µM] | activity change, negative = cytotoxicity [1] -1.44% [at 0.349 µM] | activity, negative = inhibition [2] -0.764% [at 0.349 µM] | activation [3] 0.783% [at 0.756 µM] | viability change, negative = cytotoxic [4] -1.71% [at 0.349 µM] | activity change, negative = inhibition [5] 2.97% [at 0.435 µM] | activity change, negative = cytotoxicity [7] 5.71% [at 0.349 µM] | viability change, negative = cytotoxic [8] -0.865% [at 0.349 µM] | activation [14] 2.03% [at 0.349 µM] | activity change, negative = cytotoxicity [9] 6.42% [at 0.29 µM] | activation (H2AX phosphorylation) [10] 0.108% [at 0.582 µM] | activation [11] -0.541% [at 0.291 µM] | activity change, negative = cytotoxicity [12] -1.18% [at 0.582 µM]

CCOC(=O)CCCCCCCCC(=O)OCC
inactive: outcome [13] | outcome [1] | Potency [2] | Potency [3] | Potency [4] | outcome [6] | Potency [7] | Potency [18] | Potency [19] | outcome [8] | outcome [9] | outcome [10] | outcome [11] | Potency [12]
